Results filed as inconclusive are left out. Values without a mark were called inactive. The call rests on the fitted dose curve; tested in HEK293 reporter line.
Assay: qHTS for Inhibitors of the Functional Ribonucleoprotein Complex (vRNP) of Lassa (LASV) Arenavirus: LASV Primary Screen - GLuc reporter signal (AID 1347082); further: nearly all actives have a fitted effect of over 60% in size
Conditions: LASV minigenome vRNP, Gaussia luciferase reporter; series mostly up to 57.5 µM; activity change, negative = inhibition: at the top concentration
With `C[C@]12CCC(=O)C=C1[C@@H]1CC1[C@H]1[C@H]3[C@@H]4C[C@H]4[C@@]4(CCC(=O)O4)[C@@]3(C)CC[C@H]12` (stereo not given in full) the “activity change, negative = inhibition” value was -8.9%. In the case of `O=c1c(-c2ccc(O)cc2)coc2cc(OC3OC(CO)C(O)C(O)C3O)ccc12` (stereo not given), the “activity change, negative = inhibition” value is reported as 6.46%. For `COc1cc(OC)c2c(-c3ccccc3)cc(=O)oc2c1`, the “activity change, negative = inhibition” value was -8.84%. With `COc1ccc(-c2cnc(-c3cccnc3)o2)cc1` the “activity change, negative = inhibition” value was -3.35%. In the case of `COc1cc(C(C)=O)cc(OC)c1O`, the “activity change, negative = inhibition” value is reported as 4.15%. In the case of `C=C1C2CC[C@]3(CCC4[C@@]5(C)CCC[C@@]4(CN(CCO)C5)[C@@H]3C2)[C@@H]1O` (stereo not given in full), the “activity change, negative = inhibition” value is reported as 6.42%. With `COc1c2c(cc3oc(C)cc(=O)c13)OC(C(C)(C)OC1OC(CO)C(O)C(O)C1O)C2` (stereo not given) the “activity change, negative = inhibition” value was 1.29%. In the case of `CCN1CC2(COC(=O)c3ccccc3N)CCC(OC)C34C5CC6C(OC)CC(O)(C5C6OC)C(O)(C(OC)C23)C14` (stereo not given), the “activity change, negative = inhibition” value is reported as 4.33%. For `O=C1C=C(C2OC(CO)C(O)C2O)C(=O)N1` (stereo not given), the “activity change, negative = inhibition” value was -8.26%. With `COC(=O)C1=CO[C@@H](O)[C@@H]2C(CO)=CC[C@@H]12` the “activity change, negative = inhibition” value was 0.0722%. With `CC(=O)OC(C)c1ccccc1` (stereo not given) the “activity change, negative = inhibition” value was 7.57% [at 115 µM]. In the case of `CC(c1c(O)c2ccccc2[nH]c1=O)C1(C)CCC(O)C(C)(C)O1` (stereo not given), the “activity change, negative = inhibition” value is reported as -4.44%. In the case of `COc1cc(C)c(C(=O)Oc2cc(C)c(C(=O)O)c(O)c2C)c(O)c1C(=O)O`, the “activity change, negative = inhibition” value is reported as 1.45%. In the case of `O=C(CCCO)CCCCCCCCC[C@H]1N[C@H](CO)[C@@H](O)[C@@H]1O`, the “activity change, negative = inhibition” value is reported as -1.05%. For `COc1c2ccoc2c(OC[C@@H](OC(C)=O)C(C)(C)O)c2oc(=O)ccc12`, the “activity change, negative = inhibition” value was 6.51%. With `CC1=CCC2C(C1)C2(C)C` (stereo not given) the “activity change, negative = inhibition” value was -33.3% [at 115 µM]. For `CC/C=C\C/C=C\C/C=C\C/C=C\C=C\C(O)CCCC(=O)O` (stereo not given), the activity change, negative = inhibition was 1.12% [at 0.757 µM]. In the case of `O=C(Nc1ncc(SCCN2CCCC2)s1)[C@]1(c2ccc(S(=O)(=O)C3CC3)cc2)C[C@@H]1C1CCCCC1`, the “activity change, negative = inhibition” value is reported as 3.78%. For `CC[C@]1(O)C[C@@H]2CN(CCc3c([nH]c4ccccc34)[C@@](C(=O)OC)(c3cc4c(cc3OC)N(C=O)[C@@H]3C45CCN4CC=C[C@](CC)([C@H]45)[C@@H](OC(C)=O)[C@]3(O)C(=O)OC)C2)C1` (stereo not given in full), the “activity change, negative = inhibition” value was -4.28%. In the case of `C=C(C)[C@@H]1CCC2=CC(=O)C[C@@H](C)[C@]2(C)C1`, the “activity change, negative = inhibition” value is reported as -9% [at 115 µM]. Compound `C[C@]12O[C@H](C[C@@]1(O)C(=O)O)n1c3ccccc3c3c4c(c5c6ccccc6n2c5c31)CNC4=O` has an activity change, negative = inhibition of -19.8% [at 5.82 µM]. With `COC(=O)Nc1ccc(C)c(NC(=O)OC)c1` the “activity change, negative = inhibition” value was -5.66%. For `CC(C)=CCc1c(O)cc(O)c2c1OC(c1ccc(O)cc1)CC2=O` (stereo not given), the “activity change, negative = inhibition” value was 0.943%. With `[3H]C([3H])([3H])C(O)(CCC[C@@H](C)C1CC[C@H]2/C(=C/C=C3/C[C@@H](O)CCC3=C)CCC[C@]12C)C([3H])([3H])[3H]` (stereo not given in full) the “activity change, negative = inhibition” value was -5.14%. With `C/C(=C/C=C/[C@@H](C)C(=O)O)[C@H]1CN[C@H](C(=O)O)[C@H]1CC(=O)O` the “activity change, negative = inhibition” value was 4.32%. For `O=C1c2ccccc2C(=O)c2c(O)ccc(O)c21`, the “activity change, negative = inhibition” value was -8.3%. In the case of `CC/C=C\CCOC(=O)CC`, the “activity change, negative = inhibition” value is reported as -5.92%. With `CCC1(CC)C(=O)NC(=O)N(c2ccccc2)C1=O` the “activity change, negative = inhibition” value was 18.1%. With `O=C(O)c1cccc(Br)c1` the “activity change, negative = inhibition” value was 4.5%. With `c1cnc2c(-c3nccc4c3[nH]c3ccccc34)cccc2c1` the “activity change, negative = inhibition” value was -20.7%. For `CC1C2CC(CC2C2CCCC(O)C2)C1(C)C` (stereo not given), the “activity change, negative = inhibition” value was -6.86%. For `COc1cc2c(cc1OC)OC(C)(C)C=C2`, the “activity change, negative = inhibition” value was 12.5%. For `CS(C)(=O)=O`, the “activity change, negative = inhibition” value was -18.4%. With `C=C(C)[C@@H]1CCC2(C(=O)O)CC[C@]3(C)[C@H](CC[C@@H]4[C@@]5(C)CCC(=O)C(C)(C)[C@@H]5CC[C@]43C)[C@@H]12` (stereo not given in full) the “activity change, negative = inhibition” value was -18.5%. In the case of `O=C(CCCCO)CCCCCCCC[C@H]1N[C@H](CO)[C@H](O)[C@@H]1O[C@@H]1O[C@H](CO)[C@@H](O)[C@H](O)[C@H]1O`, the “activity change, negative = inhibition” value is reported as -8.13%. With `O=C1N[C@@H](Cc2cnc[nH]2)C(=O)N2CCC[C@@H]12` the “activity change, negative = inhibition” value was 0.011%. With `CC1=CCC(O)(C(C)C)CC1` (stereo not given) the “activity change, negative = inhibition” value was 4.96% [at 115 µM]. For `COc1cc(O)c2c(=O)c3c(OC)c(O)ccc3oc2c1`, the “activity change, negative = inhibition” value was 2.83%. For `CC(=O)[C@@]1(O)CCC2C3CC[C@H]4C[C@@H](O)CC[C@]4(C)C3CC[C@@]21C` (stereo not given in full), the “activity change, negative = inhibition” value was 8.1%. With `c1ccc2c(c1)CCC[C@H]2Nc1nc2ccccc2[nH]1` the “activity change, negative = inhibition” value was -16.2%.

Source: PubChem BioAssay (NCATS)
On the % scale 0 is the no-effect control and ±100 the full control effect.
